Sampled rows, rich in hits. Any-hit rate of the full collection: about 12%.
G9a block – inhibitors of human histone lysine methyltransferase G9a. Q96KQ7. G9a H3K9 monomethylation, AlphaScreen, 2 h. Potency, µM (doses to about 102 µM), for inactives: at the top dose activity, negative = inhibition, actives largely listed as inhibitors. 350,000 tested, 8.8% active. AID 504332; also: % is scaled to controls: 0 for no effect and ±100 for the full control effect; nearly all actives have a fitted effect of over 75% in size
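Step 1: enzyme (final 20 nM) with compound, 15 min RT. Step 2: substrate peptide 500 nM and SAM 20 uM, 2 h RT. Step 3: anti-H3K9me1 antibody and AlphaScreen beads, 10 min, then plate read.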
BAZ2B block – BAZ2B (human) inhibition | AlphaScreen BAZ2B-H3K14Ac peptide displacement | AID 504333 | Q9UIF8 | Potency, µM (series often up to 114 µM), without a hit: at the highest dose activity change, negative = inhibition, most hits filed as inhibitors | 360,000 tested, 4.4% active; also: % is scaled to controls: 0 for no effect and ±100 for the full control effect; nearly all actives have a fitted effect of over 60% in size
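BAZ2B (50 nM) with biotin-H3(5-23)K14Ac peptide (50 nM) in PBS pH 7.4, 0.01% Tween-20, preformed 30 min, then compound 30 min at room temperature; top concentration 110uM. AlphaScreen streptavidin donor/nickel chelate acceptor beads (10 ug/mL final), 20 min dark, signal read.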
L3MBTL1 inh – blocks human L3MBTL1; Q9Y468; AlphaScreen L3MBTL1–H3K9me1 peptide binding; Potency, µM (highest dose often 57.1 µM), without a hit: at the top dose activity, negative = inhibition, most hits filed as inhibitors; 230,000 tested, 0.66% active; also: % is scaled to controls: 0 for no effect and ±100 for the full control effect; nearly all actives have a fitted effect of over 60% in size
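AlphaScreen assay: L3MBTL1 (50 nM final) was preincubated 30 min at room temperature with biotinylated H3(1-15)K9me1 peptide (75 nM final), then 30 min with library compounds; streptavidin donor and nickel chelate acceptor beads (10 ug/mL final) added, 30 min dark.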
JMJD2A Tudor – inhibitors of human JMJD2A Tudor domain. O75164. AlphaScreen JMJD2A-Tudor / H3K4me3 peptide binding. 390,000 tested, 4.4% active. Potency, µM (top dose mostly 114 µM), inactives show at the top dose activity change, negative = inhibition, hits mostly inhibitors; also: % is scaled to controls: 0 for no effect and ±100 for the full control effect; nearly all actives have a fitted effect of over 50% in size
HP1b binding inh – HP1-beta chromodomain-methylated histone interaction inhibition. P83916. AlphaScreen HP1-beta / biotin-H3K9me3 peptide binding. AID 540317. Potency, µM (doses to about 114 µM), without a hit: at the highest dose activity change, negative = inhibition, actives largely listed as inhibitors. 390,000 tested, 0.56% active; also: nearly all actives have a fitted effect of over 70% in size
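HP1-beta protein (50 nM final) preincubated 30 min at room temperature with biotinylated H3(1-18)K9me3 peptide (50 nM) in PBS pH 7.4, 0.01% Tween-20, then compound added for 30 min. AlphaScreen streptavidin donor/nickel chelate acceptor beads (10 ug/mL final), 30 min dark, luminescence read.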
Sfp PPTase inh – inhibitors of Bacillus subtilis Sfp phosphopantetheinyl transferase; Q9F4F7; Biochemical Sfp PPTase activity, qHTS; Potency, µM, without a hit: largest response in the series, negative = inhibition, most hits filed as inhibitors; 310,000 tested, 3.5% active; AID 1490;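 also: the enzyme is Sfp with the accession as filed and its product quenches rhodamine fluorescence; 0% = enzyme reaction without inhibitor and -100% = no enzyme wells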
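Step 1, compound plus 15 nM Sfp-PPTase, 15 min, room temperature. Step 2, add rhodamine-CoA (5 uM) and BHQ-2-YbbR (12.5 uM). Step 3, read 525/598 nm fluorescence at 0 and 30 min.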
Starred values were filed as active, the others as inactive; u = inconclusive; x = no result shown; ! = not confirmed by another sample; [ ] = remark or other dose. Calls follow the shape of the dose curve; as a rule, active = well fitted curve in the direction sought with a large enough effect; inconclusive = small, poorly fitted or top-dose-only effect, or another doubt; inactive = no such curve, though single readings can be large; an effect the other way counts as inactive or inconclusive. Potency is read from the fitted curve at half-maximal effect.

SMILES	G9a block	BAZ2B block	L3MBTL1 inh	JMJD2A Tudor	HP1b binding inh	Sfp PPTase inh
CC(=O)OCC1=C(C(=O)O)N2C(=O)[C@@H](NC(=O)Cc3cccs3)[C@@H]2SC1	u	x	x	x	x	-5%
COc1ccc(-c2nc3ccccc3n3c(-c4ccc(OC)cc4)c4c(=O)n(C)c(=O)n(C)c4c23)cc1	4%[59 µM]	-3%	x	-22%	16%	x
CN(C)c1ccc(NC(=O)CN2CCC(N3CCCCC3)CC2)cc1	2.2µM*	45µM*	x	u	u	89µM*
CCOC(=O)c1c(C)oc2ncnc(Nc3cc(C)cc(C)c3)c12	-4%[59 µM]	12%[57.1 µM]	x	3%	30%	x
COc1ccc(-c2cc(C(=O)N3CCN(c4ccccc4)CC3)c3ccccc3n2)cc1	40µM*	-38%	1%	-29%	6%	8%
COc1cc(C(=O)NCCc2ccc(S(N)(=O)=O)cc2)cc(OC)c1OC	-47%	3%	-4%	-18%	19%	8%
O=C(O)Cn1c(P(=O)(O)c2ccccc2)nc2ccccc21	32µM*	u	-4%	35µM*	-12%	-28%
Cc1cc(OC(C)C(=O)N(Cc2ccc(N(C)C)cc2)Cc2ccco2)ccc1Cl (stereo not given)	13µM*	13µM*	x	14µM*	-27%	x
FC(F)(F)c1cccc(CN2CCSCC2)c1	10µM*	56µM*	0%	22µM*	u	-7%
O=[N+]([O-])c1cc(/C=N/N2CCN(C3c4ccccc4-c4ccccc43)CC2)ccc1Cl	u	u	-2%	u	-6%	19%
S=c1nc(-c2csc3c2CCCC3)[nH][nH]1	16%[0.501 µM]	-3%	7%	u	u	35µM*
CCCN1C(=O)/C(=C/c2ccc(N3CCCC3)c(C)c2)NC1=S	-48%[0.0925 µM]	35µM*	u	35µM*	u	1%
CCOC(=O)C1CCN(C(=O)CN2c3ccc(C(C)C)cc3-c3ccccc3S2(=O)=O)CC1	-9%[59 µM]	-12%	x	-26%	27%	x
CCn1c(=N)c(C(=O)NCC2CCCO2)cc2c(=O)n3cc(C)ccc3nc21 (stereo not given)	-28%[59 µM]	1%	x	-8%	44%	x
CCOC(=O)N1CCc2c(sc(NCc3sccc3C)c2C(=O)Nc2ccc(OC)cc2OC)C1	3.5µM*	u	x	u	-2%	x
O=C(Nc1ccc(N2CCCC2)cc1)c1ccc2ccccc2c1	6.3µM*	1%	-11%	-10%	11%	-1%
CC1CCC2C(C1)c1sc(=O)[nH]c1SC2(C)C (stereo not given)	50µM*	u	-8%	u	0%	8%
COc1ccc(NC(=O)c2cc(CN3CCCC3)on2)cc1Cl	-25%[59 µM]	-20%	x	-27%	16%	x
Cc1ccc(-c2nc3c(c(SCC(=O)Nc4cccc(C(=O)O)c4)n2)Cc2cccc(C)c2O3)cc1	10µM*	7.1µM*	5.6µM*	3.2µM*	u	x
O=C1/C(=C\c2cccs2)SC(=S)N1C1CCS(=O)(=O)C1 (stereo not given)	u	u	u	u	-1%	-9%
Cc1cc(S(=O)(=O)Nc2cccc(Cl)c2)c(C)s1	2%	x	x	-1%	45%	-20%
CCOC(=O)CS(=O)(=O)c1nc(-c2ccccc2)cc(C(F)(F)F)n1	35µM*	-12%	-2%	-12%	46%	50µM*
COc1ccc(-c2c(-c3ccccc3OC)sc3ccccc23)cc1OC	-13%	-8%	-3%	-20%	49%	4%
Cc1cc2ccccc2n1CCNC(=O)c1ccc(Br)cc1	-27%[59 µM]	-15%	x	-30%	11%	x
CCCCSc1nc(O)c(C2OC(=O)c3c2ccc(OC)c3OC)c(=O)n1-c1ccccc1 (stereo not given)	u	u	x	-23%	36%	79µM*
SMILES	G9a block	BAZ2B block	L3MBTL1 inh	JMJD2A Tudor	HP1b binding inh	Sfp PPTase inh
Cn1c(=O)[nH]c2sc3c(c2c1=O)CC(C)(C)OC3	14%[12.7 µM]	12%	x	13%	16%	4%
CCOc1cccc(C(=O)NC(=S)Nc2cccnc2)c1	10µM*	-33%	1%	u	7%	45µM*
Cc1cc(/C=C2\SC(=S)NC2=O)cc(C)c1O	40µM*	u	-20%	-31%	-6%	13%
COc1ccc(N2CCN(C(=O)C(C)(C)Oc3ccc(Cl)cc3)CC2)cc1	7.9µM*	40µM*	u	50µM*	u	u
CN1CCc2nc(SCC(=O)Nc3cccc(F)c3)c(C#N)c(-c3cccs3)c2C1	x	50µM*	-4%	u	-21%	79µM*
O=C(CCl)Nc1ccc(N=Nc2ccccc2)cc1	u	40µM*	-19%	u	1%	u
COc1ccc(OC)c(/C=N/n2c(COc3ccccc3)n[nH]c2=S)c1	u	3%	x	-13%	44%	0%
Cc1nnc(SCC(=O)N(C)c2c(N)n(Cc3ccccc3)c(=O)[nH]c2=O)n1Cc1ccccc1	-21%	-16%	0%	-4%	23%	4%
COCC(=O)N(C)c1nnc(-c2ccccn2)s1	2%[12.7 µM]	56µM*	5%	-2%[11.4 µM]	36%	13%
O=C(N/N=C/c1ccc(-c2ccccc2[N+](=O)[O-])o1)c1cncc(Br)c1	32µM*	-37%	-6%	u	u	u
Cc1ccc(-n2c(=S)[nH]c3c(oc4ccccc43)c2=O)cc1	u	-6%	1%	-9%	29%	-9%
COC(=O)[C@@H]1CC[C@H](C)[C@@H](c2ccc(C)cc2)N1C(=O)c1ccc(/C=N\OC[C@@H](C)[C@H](OCc2ccccc2)C(C)C)cc1	x	x	x	x	x	-20%
COc1ccc(C2=[N+](C)CCn3cccc32)c(OC)c1	7.1µM*	-34%	3%	18µM*	u	18%
COc1cc(/C=C2\N=C(C)OC2=O)cc(OC)c1OC	32µM*	-4%	x	-9%	8%	6%
O=c1c(O)c(-c2ccccc2)oc2cccc(O)c12	x	x	x	x	x	12%
Cc1ccc(N2C(=O)CSCC2=O)cc1	7%[12.7 µM]	-3%	x	-5%	24%	4%
CCN1C(=O)/C(=c2\o/c(=C3\C=Cc4ccccc4N3CC)c(=O)n2CC)SC1=S	u	x	-5%	u	-34%	8%
Cc1cc(C)c(S(=O)(=O)/N=C2\C=C(NS(=O)(=O)c3ccccc3)C(=O)c3ccccc32)c(C)c1	6.3µM*	5.6µM*	x	13µM*	u	-15%
CCS(=O)(=O)N1N=C(c2ccc(C)cc2)CC1c1cc2ccc(OC)cc2nc1Cl (stereo not given)	-9%[59 µM]	-3%[57.1 µM]	x	-16%	34%	x
